Data on 40 molecules can be found in PubChem BioAssay (Tox21).

Calls of active or inactive are those of the source. Entries that show only a call come without a potency. The call rests on the fitted dose curve; in most records, active means well fitted curve in the direction sought with a large enough effect in the repeat runs; inconclusive means weak or mixed curves; inactive means flat fitted curve, though single readings scatter.

This assay in a line: qHTS assay to test for compound auto fluorescence at 535 nm (green) in HEK293 cell free culture (AID 720682). The conditions noted are these: cell-free medium, green autofluorescence 485/535 nm; series mostly up to 91.3 µM. The source says:
U.S. Tox21 Program National Center for Advancing Translational Sciences [NCATS] NIH Chemical Genomics Center [NCGC] U.S. Environmental Protection Agency [EPA] National Institutes of Environmental Health Sciences [NIEHS] National Toxicology Program [NTP] U.S. Food and Drug Administration [FDA] Tox21 Assay Overview: Compound auto fluorescence often interferes with screening of the compound library against various biological targets and signaling pathways. Some of these compounds may have fluorophoric properties. Such properties may interfere with the assay outputs resulting in false positives and/or negatives. To decrease such complications and ensure the compound activities are relevant in terms of biological response, the Tox21 10K compound library was screened for auto fluorescence. From the fluorophores used as reporter signals in our screening assays, the auto fluorescence equivalencies of compounds against three fluorophores have been evaluated: Triamterene, Fluorescein and Rose Bengal sodium for blue, green and red fluorescence, respectively. The fluorescence intensities were measured using Excitation/Emission wavelengths at 405/460nm, 485/535nm and 540/590nm for blue, green and red labels, respectively. This assay includes the green fluorescence data.
Tox21 Assay Protocol Summary: 5 uL of culture medium (DMEM containing 10% FBS) per well was dispensed into black wall/clear bottom 1536-well plates using a Multidrop Combi Dispenser (ThermoFisher Scientific, Waltham, MA). After 23 nL compound or DMSO vehicle was transferred into assay plate by a pintool work station (Kalypsys, San Diego, CA), fluorescence intensities in the assay plates were measured by an Envision (PerkinElmer, Shelton, CT) plate reader using three labels for measuring blue, green and red fluorescence at […] 460, 535 and 590nm respectively.
For orientation: In qHTS, concentration-response curves come from the screen itself.
For `Cc1cc(Cc2cc(C)cc(C(C)(C)C)c2O)c(O)c(C(C)(C)C)c1`, the Potency entry was “inactive”. The entry for `Cc1cccc2n[nH]nc12` is “inactive”; for `BrC1CCC(Br)C(Br)CCC(Br)C(Br)CCC1Br` (stereo not given) it is “inactive”. Under `Cc1ccc(-c2cc(C(F)(F)F)nn2-c2ccc(S(N)(=O)=O)cc2)cc1` stands “inactive”.

Turning to `Nc1ccc(O)cc1`, the Potency entry was “inactive”.

As to `CC(C)(c1ccccc1)c1ccc(Nc2ccc(C(C)(C)c3ccccc3)cc2)cc1`, the Potency entry is “inactive”. Turning to `CC(COc1ccccc1)N(CCCl)Cc1ccccc1` (stereo not given), the Potency entry is “inactive”. The entry for `CC(=O)CC(=O)Nc1ccc2[nH]c(=O)[nH]c2c1` is “inactive”. The entry for `CC[C@@H](N)CO` is “inactive”.

Consider `CC1COC(=O)O1` (stereo not given), for which the Potency result was “inactive”. The entry for `COC(c1ccccc1)(c1ccccc1)[C@H](Oc1nc(C)cc(C)n1)C(=O)O` is “inactive”; for `CCC(CO)(CO)COCC(CC)(CO)CO` it is “inactive”. Regarding `CC(C)(C)c1ccc(O)c(C(C)(C)C)c1`, the Potency result is “inactive”.

As for `CC(C(O)c1ccc(O)cc1)N1CCC(Cc2ccccc2)CC1` (stereo not given), the Potency entry is “inactive”. Under `NC(=Nc1ccccc1)Nc1ccccc1` stands “inactive”; under `CCCCOCCOC(=O)c1ccccc1C(=O)OCCOCCCC`, “inactive”.

Regarding `Nc1cc(S(=O)(=O)O)cc2cc(S(=O)(=O)O)cc(O)c12`, the Potency result was “inactive”.

On to `c1cc(C(c2ccc(OCC3CO3)cc2)C(c2ccc(OCC3CO3)cc2)c2ccc(OCC3CO3)cc2)ccc1OCC1CO1` (stereo not given), for which the Potency result is “inactive”.

Regarding `Cc1ccc(S(=O)(=O)Oc2ccc(N=Nc3ccc(-c4ccc(N=Nc5c(O)ccc6cc(S(=O)(=O)O)cc(S(=O)(=O)O)c56)c(C)c4)cc3C)cc2)cc1`, the Potency entry is “inactive”.

`CCCCCCCCCCCCCC[P+](CCCC)(CCCC)CCCC`: the Potency entry is “inactive”.

On to `O=C(O[C@@H]1Cc2c(O)cc(O)cc2O[C@@H]1c1cc(O)c(O)c(O)c1)c1cc(O)c(O)c(O)c1`, for which the Potency result was “inactive”.

As to `NNCCc1ccccc1`, the Potency entry is “inactive”. `CCCC(=O)c1ccccc1`: the Potency entry was “inactive”. The entry for `CCCNC(C)C(=O)Nc1ccccc1C` (stereo not given) is “inactive”.

With `Oc1ccc(Cl)cc1Cc1cc(Cl)ccc1O`, the Potency entry was “inactive”. The entry for `Clc1ccc2c(c1)C(N1CCNCC1)=Nc1ccccc1O2` is “inactive”; for `CC(C)(C)NC(=O)[C@@H]1CN(Cc2cccnc2)CCN1C[C@@H](O)C[C@@H](Cc1ccccc1)C(=O)N[C@H]1c2ccccc2C[C@H]1O` it is “inactive”. Under `CC(C)(O)CCC(C)(C)O` stands “inactive”; under `Cc1cccc([N+](=O)[O-])c1C(=O)O`, “inactive”. The entry for `Oc1c(Cl)cc(Cl)cc1Sc1cc(Cl)cc(Cl)c1O` is “inactive”. `O`: the Potency result is “inactive”. The entry for `c1ccc2c(c1)CCCC2C1=NCCN1` (stereo not given) is “inactive”. For `CC1COc2c(N3CCN(C)CC3)c(F)cc3c(=O)c(C(=O)O)cn1c23` (stereo not given), the Potency result is “inactive”. The entry for `O=S(=O)(O)c1ccc2nc(-c3ccccc3)[nH]c2c1` is “inactive”; for `CCOc1ccc2c(c1)C(C)=CC(C)(C)N2` it is “inactive”. The entry for `CCN1CCCC1CNC(=O)c1cc(S(=O)(=O)CC)c(N)cc1OC` (stereo not given) is “inactive”.

As for `Cc1cc(C2(c3cc(C)c(O)cc3C)OS(=O)(=O)c3ccccc32)c(C)cc1O`, the Potency result is “inactive”. `CCN(CC)c1ccc2c(C)cc(=O)oc2c1`: the Potency entry was “inactive”. With `N[C@@H]1CONC1=O`, the Potency entry is “inactive”.

As to `CCCCCCCCCCCC[N+](C)(C)C`, the Potency entry is “inactive”.
